Test results reported in PubChem BioAssay AID618 (Sanford-Burnham Center for Chemical Genomics, 2007).
The campaign covered roughly 87,000 compounds. About 540 (0.62%) were called active. How the calls were made is not given here. For the sample, actives were picked, then their nearest neighbours and some compounds at random. Potency and affinity values are given separately.

Test: MT1-MMP gene expression reporter suppression – cell-based, luciferase reporter, luminescence (AID 618);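 further: actives suppress MT1-MMP promoter-driven transcription so potencies describe inhibitors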
Conditions: MT1-MMP promoter luciferase reporter cells

outcome, inactive:
Cc1ccc(S(=O)(=O)N2CC3(C)CN(S(=O)(=O)c4ccc(C)cc4)CC(C)(C2)C3)cc1, CCOC(=O)c1c(C)sc2c1N(C(=O)CN(CC)CC)c1cc(Cl)ccc1S2, COc1ccc(OC)c(C2=Nn3c(nnc3-c3cc(OC)c(OC)c(OC)c3)SC2)c1, Cc1c(C(=O)NCc2ccoc2)oc2ccc3c(c12)C(=O)CC(C)(C)O3, Cc1nn(C)c(C)c1CN(C)C(=O)c1cc2n(n1)C(C(F)(F)F)CC(c1cccs1)N2 (stereo not drawn), Nc1nc2ccc(-c3nc4ccccc4o3)cc2s1, Cc1cc(SCc2cc(=O)[nH]c3ccccc23)nc2ccccc12, CCCCS(=O)(=O)Nc1ccc(C(=O)NCC2CCCO2)cc1 (stereo not drawn), c1ccc(-c2nc3ccccc3o2)nc1, COc1ccc(-c2noc(CCC(=O)NCCCN3CCC(Cc4ccccc4)CC3)n2)cc1, COc1ccc(S(=O)(=O)Nc2nnc(C(C)(C)C)s2)cc1, CCCCN(CCCNC(=O)C1CCN(S(=O)(=O)N2CCOCC2)CC1)Cc1ccccc1, COc1ccc(C2C(C#N)=C(N)N3C(=C2C#N)Sc2ccccc23)cc1 (stereo not drawn), c1cc(-c2nc3ccccc3o2)nc(-c2nc3ccccc3o2)c1, COc1ccc(S(=O)(=O)Cc2ccc(C(=O)N3CCN(c4ncccn4)CC3)o2)cc1, CCOC(=O)C(N)CSC1CC(=O)N(c2ccc(C(=O)OC)cc2)C1=O (stereo not drawn), CC1C2CC(CC1(C)C)N(C(=O)Nc1ccc3nccnc3c1)C2 (stereo not drawn), Cc1ccc(NC(=O)CC(O)(C(F)(F)F)C(F)(F)F)cc1, N=c1n(CCN2CCOCC2)c2ccccc2n1Cc1ccccc1Br, CCc1ccc(OCCNC(=O)c2ccc(S(=O)(=O)N(C)C)cc2)cc1, Cc1nnc(SCC(=O)Nc2sc3c(c2C#N)CCCC3)[nH]c1=O, CCOC(=O)N1CCN(C(=O)CN(c2cccc(C(F)(F)F)c2)S(C)(=O)=O)CC1, CN1C(=O)c2c(sc3c2CC(C)(C)SC3)N2CCN=C12, Cc1ccc(-n2ncc3c(=O)[nH]c(SCC(=O)N4CCC(C)CC4)nc32)cc1C, CC1Cc2ccccc2N1c1nc(C2CC2)nc2c1nnn2Cc1ccccc1 (stereo not drawn), COc1ccc(C)cc1NC(=O)c1ccc(N(C)S(C)(=O)=O)cc1, Cc1ccc(-c2nc3cc(NC(=O)C(C)C)ccc3o2)cc1C, O=C(CSc1nnc(-c2ccncc2)n1Cc1ccco1)N1c2ccccc2Sc2ccc(Cl)cc21, CCOC(=O)c1c(C)oc2cc3c(C(=O)OCC)c(C)oc3cc12, COc1ccc(C(=O)Nn2c(SCC(=O)c3ccccc3)nc3ccccc3c2=O)cc1, C=CCNC(=O)C1CCN(c2nc(C)cc(-c3ccccc3)n2)CC1, CCCOc1ccccc1C1CC(=O)Nc2cc3c(cc21)OCCO3 (stereo not drawn), CCc1nnc(NC(=O)c2c(OC)cccc2OC)s1, CCCCCSc1nc2c(cnn2-c2ccccc2)c(=O)[nH]1, COc1ccc(OCc2nc3ccccc3[nH]2)cc1, O=C(c1ccccc1F)N1CCN(c2cccc(C(F)(F)F)c2)CC1, CCOC(=O)c1[nH]c(C)c(C(=O)Nc2ccc(Cl)cc2)c1C, COc1ccc(-c2nc(-c3ccncc3)no2)cc1OC, COc1ccc(C2C(C(C)=O)=C(O)C(=O)N2CCO)c(OC)c1 (stereo not drawn), O=C(c1csc2c1CCCC2)N1CCN(c2ncccn2)CC1, C/C(N)=C(/C#N)C(=O)COC(=O)COc1ccc(Cl)cc1, CCOC(=O)CN(C(=O)Cn1nnc2ccccc21)C(C(=O)NCCOC)c1ccccc1C (stereo not drawn), COc1ccc2c(CC(=O)OCC(=O)c3ccc(F)cc3)coc2c1, COc1ccc(CNc2ccccc2SC)cc1OC, COCCn1c(SCc2cnc(-c3ccccc3)s2)nnc1-c1ccncc1, CCn1c(=O)c(=O)n(CC)c2cc(S(=O)(=O)Nc3cccc(OC)c3)ccc21, O=C(NCCc1nc2ccccc2[nH]1)c1ccc(F)cc1, c1ccc(-c2noc(CSc3nnc(Cc4cccs4)n3-c3ccccc3)n2)cc1, COc1cc(C(=O)Nc2cc(C)ccn2)cc(OC)c1OC, COC(=O)[C@@H]1C[C@@H]2CC[C@@H](O)C[C@@H]2N1Cc1ccc(Cl)cc1

outcome, active:
C=CS(=O)(=O)c1ccc(Oc2ccc(S(=O)(=O)C=C)cc2)cc1, O=C(Nc1nc2ccccc2[nH]1)c1ccc(F)cc1, COc1ccc(-c2nc3ccccc3s2)cc1O, CCOc1ccc(OCc2cccc(C(=O)N3CCOCC3)c2)cc1, Cc1c(C(=O)OCCOC(C)C)[nH]c2c1C(=O)CC(c1ccco1)C2 (stereo not drawn), c1c2c(cc3sc(N4CCCCC4)nc13)OCO2, Cc1ccsc1C(=O)OCC(=O)c1cc(C)n(CC2CCCO2)c1C (stereo not drawn), COc1ccc(C(=O)Nc2ccc(C)cn2)c(OC)c1
